The results in this text go back to the supplement of paper PMC5919970.

This assay concerns TYKNU. In words: fractional viability relative to vehicle; TYKNU is a high-grade serous ovarian cancer line; higher = less growth inhibition. The conditions noted are these: 72 h, genotype: OPA1 knockout (sgOPA1 #2). A digest of the protocol:
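TYKNU control cells or lentiCRISPRv2 knockout derivatives were seeded at 500 cells per well into drug-stamped 384-well plates holding a ~2100-compound library at 2 or 10 μM, in duplicate. Cells were grown at 37 °C in 5% CO2 in RPMI 1640 with 10% FBS, and drug treatment lasted 72 h. Viability was read by Cell Titer Glo luminescence. Duplicate treatment wells were averaged and normalised to duplicate control wells from the same plate position.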

Counter-ions that a name gives are not always drawn. In all, about 2,000 compounds were measured (“fractional viability relative to vehicle”: median about 0.92, lowest 2% from about 0.11 on). The sample holds the lowest values, similar compounds and a random draw of the others, so the mix is not that of the screen.

Regarding `C=CC(=O)Nc1cccc(Sc2nc(Nc3ccc(N4CCN(C)CC4)cc3)ncc2Cl)c1`, the fractional viability is, setting by setting: (2uM) 1.31; (10uM) 0.1.
Consider `CC1(C)S[C@@H]2[C@H](NC(=O)[C@H](NC(=O)N3CCN(S(C)(=O)=O)C3=O)c3ccccc3)C(=O)N2[C@H]1C(=O)O` [Mezlocillin Sodium], for which the fractional viability runs as follows: (2uM) 0.892; (10uM) 0.979.
`Cc1cncc(CN2CCC(=C3c4ccc(Cl)cc4CCc4cccnc43)CC2)c1` [Rupatadine Fumarate] had a fractional viability (2uM) of 1.06 and a fractional viability (10uM) of 0.915.
For `O=C(Nc1cccc(Cl)c1)c1ccccn1`, in that order: 1.19 and 1.02.
With `Nc1nc(=S)c2ncn([C@H]3C[C@H](O)[C@@H](CO)O3)c2[nH]1`, the fractional viability (2uM) was 1.03 and the fractional viability (10uM) worked out at 0.763.
`O=C(c1ccc(OCCCc2c[nH]cn2)cc1)C1CC1` [Ciproxifan]: the fractional viability is, setting by setting: (2uM) 1.1; (10uM) 0.986.
For `COc1ccc(-c2cnc3c(-c4cccc5ncccc45)cnn3c2)cc1` the same measures were 1.15 and 1.2.
For `CN[C@@H](C)C(=O)N[C@H](C(=O)N1CCC[C@H]1c1nc(C(=O)c2ccc(F)cc2)cs1)C1CCCCC1`, the fractional viability (2uM) was found to be 0.719 and the fractional viability (10uM) stood at 0.643.
`COc1ccc([C@@H]2CC(=O)c3c(O)cc(O[C@@H]4O[C@H](CO)[C@@H](O)[C@H](O)[C@H]4O[C@@H]4O[C@@H](C)[C@H](O)[C@@H](O)[C@H]4O)cc3O2)cc1O` [Neohesperidin]: the fractional viability came out at 1.11 (2uM) and 0.888 (10uM).
For `Cn1c(=O)c(F)c(Nc2ccc(I)cc2F)c2c(=O)n(C[C@@H](O)CO)cnc21` the same measures were 0.516 and 0.403.
For `CN1CCC(Nc2nc(Nc3ccc(Oc4ccccc4)cc3)c3c(=O)[nH]cc(Br)c3n2)CC1`, in that order: 0.289 and 0.0528.
For `C[C@H](Nc1ncnc2nc[nH]c12)c1cc2cccc(Cl)c2c(=O)n1-c1ccccc1`, in that order: 0.926 and 1.05.
On to `O=C(NNc1nc2cc(F)ccc2n2cccc12)c1cnccn1`, for which the fractional viability came out at 0.576 (2uM) and 0.643 (10uM).
On to `Cc1cc(C)cc(C(=O)NOCCCCCC(=O)NO)c1`, for which the fractional viability is, setting by setting: (2uM) 0.355; (10uM) 0.188.
On to `O=C(CSc1nc2c(c(=O)n1-c1ccccc1)SCC2)Nc1ccc(-c2ccccc2)cn1`, for which the fractional viability reads like this: (2uM) 1.09; (10uM) 0.948.
For `COC(=O)c1ccc2c(c1)NC(=O)/C2=C(\Nc1ccc(N(C)C(=O)CN2CCN(C)CC2)cc1)c1ccccc1` [Nintedanib (BIBF 1120)], in that order: 1.32 and 0.372.
In turn, `N#Cc1c(NC(=O)c2cccc3ccccc23)sc2c1CCCC2` [JNK Inhibitor IX] registered a fractional viability (2uM) of 0.428 and a fractional viability (10uM) of 0.386.
With `Cc1ccccc1CN1C2=NCCN2C(=O)C2=C1CCN(Cc1ccccc1)C2` [TIC10 Analogue], the fractional viability runs as follows: (2uM) 0.878; (10uM) 0.768.
For `CCN1CCN(Cc2ccc(Nc3ncc(F)c(-c4cc(F)c5nc(C)n(C(C)C)c5c4)n3)nc2)CC1` the same measures were 0.602 and 0.0904.
Take `NC(=O)c1cccc2[nH]c(-c3ccc(C4CCCN4)cc3F)nc12` (centres undefined): the fractional viability by setting is: (2uM) 0.735; (10uM) 0.788.
The molecule `Cc1cc(CS(=O)(=O)c2ccccc2)cc(OCc2ccc(CN3CCC[C@@H]3CO)cc2)c1` gave a fractional viability (2uM) of 0.843 and a fractional viability (10uM) of 0.875.
With `CC(C)(Cc1ccc2ccccc2c1)NC[C@@H](O)COc1cccc(Cl)c1C#N`, the fractional viability by setting is: (2uM) 1.06; (10uM) 0.0653.
For `CN(C)CCNC(=O)c1cccn2c(=O)c3cc4ccccc4cc3nc12`, in that order: 0.61 and 0.294.
For `C=CC(=O)Nc1cc(Nc2nccc(-c3c[nH]c4ccccc34)n2)c(OC)cc1N(C)CCN(C)C`, in that order: 0.542 and 0.0815.
On to `COc1ncc(-c2ccc3nccc(-c4ccnnc4)c3c2)cc1NS(=O)(=O)c1ccc(F)cc1F`, for which the fractional viability is 0.354 (2uM) and 0.0636 (10uM).
Take `Cn1sc(=O)n(Cc2ccccc2)c1=O`: the fractional viability reads like this: (2uM) 0.609; (10uM) 0.104.
For `c1nc2c(NC3CCCCC3)nc(Nc3ccc(N4CCOCC4)cc3)nc2[nH]1` [Reversine] the same measures were 0.571 and 0.342.
For the molecule `Nc1cccc2c1CN(C1CCC(=O)NC1=O)C2=O` (centres undefined) [Lenalidomide (CC-5013)], the fractional viability (2uM) is 1.14 and the fractional viability (10uM) was 1.02.
On to `Cn1nnc(-c2ccc3c(c2)[nH]c2nc(Cc4ccccc4)nc(NC4CCC(N)CC4)c23)n1` (centres undefined), for which the fractional viability amounted to 1.01 (2uM) and 0.765 (10uM).
For `CCC[C@H](N[C@H]1CCc2cc(F)cc(F)c2C1)C(=O)Nc1cn(C(C)(C)CNCC(C)(C)C)cn1`, in that order: 0.786 and 0.87.
For `COc1cc(Nc2c(C#N)cnc3cc(OCCCN4CCN(C)CC4)c(OC)cc23)c(Cl)cc1Cl` [Bosutinib (SKI-606)] the same measures were 0.995 and 0.284.
Take `O=C(N/N=C/c1cc(O)c(O)cc1O)c1cc2ccccc2cc1O` [Dyngo-4a]: the fractional viability (2uM) was 1.04 and the fractional viability (10uM) amounted to 1.16.
As for `CN1CCC(CNc2ccc3ncc(-c4cccc(OC(F)(F)F)c4)n3n2)CC1` [SGI-1776 free base], the fractional viability is, setting by setting: (2uM) 0.888; (10uM) 0.107.
For `CCC[C@H](Nc1nc(-c2ccc(NC(=O)NCC)c(OC)c2)ncc1C)c1cccnc1` [CYT997 (Lexibulin)], in that order: 0.378 and 0.361.
For `NC(=O)c1noc([C@H](CCCC2CCCCC2)CC(=O)NO)n1`, in that order: 1.1 and 0.853.
For `CCCCc1oc2ccc(NS(C)(=O)=O)cc2c1C(=O)c1ccc(OCCCN(CCCC)CCCC)cc1` [Dronedarone HCl], the fractional viability was 0.835 (2uM) and 0.106 (10uM).
For `CN(CCOc1ccc(NS(C)(=O)=O)cc1)CCc1ccc(NS(C)(=O)=O)cc1` [Dofetilide], in that order: 1.08 and 0.78.
With `O=C(c1cncc(Br)c1)N1CCC(N2CCCC2)CC1`, the fractional viability runs as follows: (2uM) 0.797; (10uM) 0.838.
For `CN(C)C(=S)NN=C(c1ccccn1)c1ccccn1`, in that order: 0.572 and 0.755.
As for `O=C(O)C(Cc1c[nH]c2ccccc12)N1C(=O)c2ccccc2C1=O` (centres undefined), the fractional viability by setting is: (2uM) 0.905; (10uM) 0.771.
For `Cc1ccc(C(=O)N(CCCN)[C@@H](c2nc3cc(Cl)ccc3c(=O)n2Cc2ccccc2)C(C)C)cc1` the same measures were 0.71 and 0.309.
For `CCCCCOc1ccc(-c2ccc(-c3ccc(C(=O)N[C@H]4C[C@@H](O)[C@@H](O)NC(=O)[C@@H]5[C@@H](O)[C@@H](C)CN5C(=O)[C@H]([C@@H](C)O)NC(=O)[C@H]([C@H](O)[C@@H](O)c5ccc(O)cc5)NC(=O)[C@@H]5C[C@@H](O)CN5C(=O)[C@H]([C@@H](C)O)NC4=O)cc3)cc2)cc1`, in that order: 1.02 and 0.857.
For `COc1cc2ncnc(Oc3ccc(CC(=O)Nc4cnn(C(C)C)c4)cc3)c2cc1OC`, in that order: 0.949 and 0.942.
Turning to `COCC(=O)NC/C=C/c1ccc2ncnc(Nc3ccc(Oc4ccc(C)nc4)c(C)c3)c2c1`, the fractional viability was 1.29 (2uM) and 1.17 (10uM).
For `NS(=O)(=O)NCCNc1nonc1/C(=N/O)Nc1ccc(F)c(Br)c1` the same measures were 0.817 and 0.783.
For `NC(=O)c1cnc2[nH]ccc2c1N[C@@H]1[C@@H]2CC3C[C@H]1C[C@@](O)(C3)C2`, in that order: 0.989 and 1.
On to `C=CC(=O)N1C/C(=C\c2ccc([N+](=O)[O-])cc2)C(=O)/C(=C/c2ccc([N+](=O)[O-])cc2)C1`, for which the fractional viability is, setting by setting: (2uM) 0.0989; (10uM) 0.111.
